Experimental data: PubChem BioAssay
The source made the active and inactive calls.

Experiments:
[1] = binders of probe aFSTL3 on microarray, primary screen, stem cell growth factor project, biochemical, small-molecule microarray, fluorescence 635/667 (AID 1064); conditions: higher = more signal;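 note: measures binding of the biotinylated anti-FSTL3 antibody to printed compounds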
[2] = binders from COS7 lysate, DM2A8 probe, primary screen, torsin A project, cell lysate, small-molecule microarray, fluorescence 635/667 (AID 1065); conditions: higher = more signal, COS7 lysate expressing mutant human TOR1A
[3] = binders of probe aFGF2 on microarray, primary screen, stem cell growth factor project, biochemical, small-molecule microarray, fluorescence 635/667 (AID 1067); conditions: higher = more signal;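 note: measures binding of biotinylated aFGF2 protein to printed compounds on slides; z-score merges feature fluorescence and signal-to-noise across triplicate slides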
[4] = binders of probe aFGF10 on microarray, primary screen, stem cell growth factor project, biochemical, small-molecule microarray, fluorescence 635/667 (AID 1071); conditions: higher = more signal;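 note: score merges 667 nm spot intensity and signal to noise from triplicate slides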
[5] = molecular target: Neurogenic locus notch homolog protein 2 (Homo sapiens) (UniProt Q04721); assay: Notch2 binders on small-molecule microarrays, primary screen, biochemical, small-molecule microarray, 635 nm fluorescence, stem cell growth factors (AID 1073); conditions: Notch2 binding, higher = more signal
[6] = molecular target: Pro-neuregulin-1, membrane-bound isoform (Homo sapiens) (UniProt Q02297); assay: NRG1 binders on small-molecule microarrays, primary screen, psychiatric disease protein project, biochemical, small-molecule microarray, fluorescence 635/667 (AID 1075); conditions: NRG1 binding, 635 nm fluorescence, higher = more signal;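 note: score combines 667 nm spot fluorescence with signal to noise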
[7] = tested on: Neuregulin-1 EGF-like domain; assay: binders of neuregulin-1 EGF-like domain, primary screen, biochemical, small-molecule microarray, 635 nm fluorescence (AID 1081); conditions: small-molecule microarray binding, higher = more signal;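 note: binding of the protein to compounds printed on small-molecule microarray slides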
[8] = FRG1 promoter luciferase signal modulators, primary screen, FRG1 inhibition for FSHD, cell-based, C2C12 myotubes, firefly/Renilla luciferase, luminescence (AID 1084); conditions: higher = more signal, called active from +8 up or from −8 down
[9] = binders of probe aFST on microarray, primary screen, stem cell growth factor project, biochemical, small-molecule microarray, fluorescence 635/667 (AID 1086); conditions: higher = more signal;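 note: score merges 667 nm fluorescence with signal-to-noise of each printed compound spot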
[10] = binders of probe aHhip on microarray, primary screen, stem cell growth factor project, biochemical, small-molecule microarray, fluorescence 635/667 (AID 1087); conditions: higher = more signal;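 note: score merges spot fluorescence at 667nm with spot signal to noise ratio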

Sequence of Neurogenic locus notch homolog protein 2 (Homo sapiens) (Q04721 whole entry, looked up, canonical isoform): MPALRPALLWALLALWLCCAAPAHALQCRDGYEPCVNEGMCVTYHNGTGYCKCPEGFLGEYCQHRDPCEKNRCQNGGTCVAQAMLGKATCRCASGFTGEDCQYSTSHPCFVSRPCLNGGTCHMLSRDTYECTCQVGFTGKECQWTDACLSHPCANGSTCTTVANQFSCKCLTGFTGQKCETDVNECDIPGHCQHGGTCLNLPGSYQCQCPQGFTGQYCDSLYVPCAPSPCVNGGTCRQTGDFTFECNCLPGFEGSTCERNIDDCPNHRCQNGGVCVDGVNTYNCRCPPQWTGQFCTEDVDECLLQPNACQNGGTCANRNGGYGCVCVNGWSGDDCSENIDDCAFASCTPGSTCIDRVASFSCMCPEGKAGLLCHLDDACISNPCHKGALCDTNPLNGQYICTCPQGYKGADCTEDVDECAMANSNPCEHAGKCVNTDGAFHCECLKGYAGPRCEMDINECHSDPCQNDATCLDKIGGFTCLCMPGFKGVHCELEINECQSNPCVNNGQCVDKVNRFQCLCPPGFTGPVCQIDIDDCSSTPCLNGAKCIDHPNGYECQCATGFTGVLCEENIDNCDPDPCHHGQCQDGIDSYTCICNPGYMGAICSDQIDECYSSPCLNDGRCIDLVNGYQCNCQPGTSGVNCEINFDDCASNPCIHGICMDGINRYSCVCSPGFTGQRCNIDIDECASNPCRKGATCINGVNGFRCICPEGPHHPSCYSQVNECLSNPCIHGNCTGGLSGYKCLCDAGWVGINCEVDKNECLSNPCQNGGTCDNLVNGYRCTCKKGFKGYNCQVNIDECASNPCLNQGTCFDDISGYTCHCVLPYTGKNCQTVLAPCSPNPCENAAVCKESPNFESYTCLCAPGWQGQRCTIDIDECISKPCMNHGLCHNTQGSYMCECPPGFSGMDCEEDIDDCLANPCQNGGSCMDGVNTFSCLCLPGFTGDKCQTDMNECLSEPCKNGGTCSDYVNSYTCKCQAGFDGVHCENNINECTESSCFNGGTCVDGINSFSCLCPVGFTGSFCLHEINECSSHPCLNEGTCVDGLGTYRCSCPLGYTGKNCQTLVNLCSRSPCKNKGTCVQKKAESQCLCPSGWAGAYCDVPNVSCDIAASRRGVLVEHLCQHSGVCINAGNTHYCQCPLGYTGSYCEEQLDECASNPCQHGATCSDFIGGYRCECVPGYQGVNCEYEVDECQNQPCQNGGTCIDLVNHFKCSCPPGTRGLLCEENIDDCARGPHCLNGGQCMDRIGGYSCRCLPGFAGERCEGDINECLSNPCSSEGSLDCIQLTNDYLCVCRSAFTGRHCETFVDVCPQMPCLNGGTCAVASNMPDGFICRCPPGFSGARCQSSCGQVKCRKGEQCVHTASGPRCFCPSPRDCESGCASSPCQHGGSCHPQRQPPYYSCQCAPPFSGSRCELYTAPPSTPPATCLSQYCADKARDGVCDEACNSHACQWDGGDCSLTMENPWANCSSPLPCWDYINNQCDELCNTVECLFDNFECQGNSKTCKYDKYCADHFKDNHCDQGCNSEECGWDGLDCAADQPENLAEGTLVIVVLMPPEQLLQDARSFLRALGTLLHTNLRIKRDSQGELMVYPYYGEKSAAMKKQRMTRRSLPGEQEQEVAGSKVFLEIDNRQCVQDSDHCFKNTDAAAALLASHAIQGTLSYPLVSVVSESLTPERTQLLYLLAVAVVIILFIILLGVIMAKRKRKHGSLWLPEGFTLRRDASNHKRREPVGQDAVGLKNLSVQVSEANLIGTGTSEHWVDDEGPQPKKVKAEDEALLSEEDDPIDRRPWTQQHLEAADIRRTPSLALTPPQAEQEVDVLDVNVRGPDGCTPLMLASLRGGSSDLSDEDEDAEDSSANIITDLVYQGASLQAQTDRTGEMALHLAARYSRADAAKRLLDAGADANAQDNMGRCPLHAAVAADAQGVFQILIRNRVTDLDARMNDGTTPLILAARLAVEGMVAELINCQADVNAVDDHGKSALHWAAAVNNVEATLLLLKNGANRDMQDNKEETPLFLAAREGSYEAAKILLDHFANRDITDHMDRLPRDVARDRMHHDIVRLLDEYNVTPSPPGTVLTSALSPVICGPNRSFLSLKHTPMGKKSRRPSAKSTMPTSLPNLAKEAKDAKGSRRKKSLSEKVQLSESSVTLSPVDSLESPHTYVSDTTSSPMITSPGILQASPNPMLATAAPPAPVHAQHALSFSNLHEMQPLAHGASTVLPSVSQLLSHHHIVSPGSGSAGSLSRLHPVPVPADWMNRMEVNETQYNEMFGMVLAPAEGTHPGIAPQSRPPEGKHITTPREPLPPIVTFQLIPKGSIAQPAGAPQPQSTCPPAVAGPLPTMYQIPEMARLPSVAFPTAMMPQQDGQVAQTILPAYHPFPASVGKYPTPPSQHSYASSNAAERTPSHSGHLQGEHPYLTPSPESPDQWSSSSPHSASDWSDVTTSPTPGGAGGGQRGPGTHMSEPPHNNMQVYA
Sequence of Pro-neuregulin-1, membrane-bound isoform (Homo sapiens) (Q02297 whole entry, looked up, the tested form may be a part, canonical isoform): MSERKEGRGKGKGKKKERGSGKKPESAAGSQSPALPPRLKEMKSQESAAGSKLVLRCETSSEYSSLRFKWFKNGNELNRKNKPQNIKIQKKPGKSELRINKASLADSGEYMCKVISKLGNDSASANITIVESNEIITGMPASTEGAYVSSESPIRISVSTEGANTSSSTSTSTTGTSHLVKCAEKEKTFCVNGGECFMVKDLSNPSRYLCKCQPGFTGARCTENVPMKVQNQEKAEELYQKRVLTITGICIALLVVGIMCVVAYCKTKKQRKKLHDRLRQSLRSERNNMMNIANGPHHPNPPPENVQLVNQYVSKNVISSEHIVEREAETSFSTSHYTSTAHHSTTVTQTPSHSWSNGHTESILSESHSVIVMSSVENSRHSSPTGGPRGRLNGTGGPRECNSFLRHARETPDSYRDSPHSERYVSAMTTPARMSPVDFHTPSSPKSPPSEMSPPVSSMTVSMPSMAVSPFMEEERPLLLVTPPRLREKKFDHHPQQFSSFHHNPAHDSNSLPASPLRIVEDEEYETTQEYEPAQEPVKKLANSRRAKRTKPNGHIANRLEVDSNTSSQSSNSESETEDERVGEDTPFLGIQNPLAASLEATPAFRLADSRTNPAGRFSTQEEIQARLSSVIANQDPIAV

SMILES | composite z-score [1] | composite z-score [2] | composite z-score [3] | composite z-score [4] | composite z-score [5] | composite z-score [6] | composite z-score [7] | z-score [8] | composite z-score [9] | composite z-score [10]
O=C1NC(=O)C2C1C=CC(C(O)c1ccc(B(O)O)cc1)N2Nc1ccc(Cl)cc1Cl (stereo not given) | -0.144 | -0.397 | -0.0095 | 0.454 | 1.11 | 1.16 | 0.955 | 0.402 (inactive) | 0.514 | -0.0645
COC(=O)[C@@]1(Cc2ccc(OC)cc2)[C@H]2c3cc(C(=O)N4CCCC4)n(Cc4ccc(Cl)c(C(F)(F)F)c4)c3C[C@H]2CN1C(=O)c1ccccc1 | 0.608 | 0.673 | 0.243 | 0.437 | 1.64 | 2 | 0.605 | -2.87 (inactive) | 1.53 | 0.132
CC(C)(C)N1CC=CC23O[C@@H]4/C=C\CCCOC(=O)C4[C@H]2C(=O)N(CCCCCO)[C@@H]3C1=O (stereo not given in full) | 1.26 | -0.406 | -0.227 | -0.668 | -0.545 | -0.229 | -0.448 | -0.106 (inactive) | -1.09 | 0.176
CC(C)C(O)C1C=CC2C(=O)NC(=O)C2N1Nc1ccccn1 (stereo not given) | 0.359 | -0.103 | -0.0502 | 0.138 | 0.926 | 0.306 | 1.1 | 0.944 (inactive) | 0.547 | 0.151
O=C1O[C@H](c2ccccc2)[C@H](c2ccccc2)N2[C@H]1[C@@H](C(=O)O)[C@]1(C(=O)Nc3ccc(C#CCCO)cc31)[C@H]2c1ccc(OCCO)cc1 | 0.282 | 1.12 | -0.12 | 0.826 | 0.89 | 1.86 | 1.28 | -0.708 (inactive) | 0.101 | 0.189
COC(=O)[C@@]1(Cc2ccccc2)[C@H]2c3cc(C(=O)N(C)C)n(CCO)c3C[C@H]2CN1C(=O)c1ccccc1 | 0.348 | 0.0312 | 0.152 | 1.14 | 1.39 | 1.93 | 1.17 | 1.27 (inactive) | 0.647 | -0.418
CCOC(=O)C[C@H]1[C@H](OC(=O)Cc2ccc3c(c2)OCO3)[C@@H](NC(=O)Cc2ccc(OC)cc2)c2cc(OCCCO)ccc2N1C(=O)Cc1ccc(OC)cc1 | -0.199 | 0.225 | -0.128 | 0.209 | 0.121 | 0.007 | 0.501 | -3.1 (inactive) | 0.255 | 0.132
[N-]=[N+]=Nc1ccccc1[C@@H]1OC(c2ccc(OCCCO)cc2)=N[C@]1(CCS(=O)(=O)c1ccccc1)C(=O)NCC(O)CO (stereo not given in full) | 0.158 | 0.372 | -0.0125 | 0.0835 | 0.209 | 1.05 | 1.21 | -0.463 (inactive) | 0.283 | 0.0401
COc1ccc([Si](C)(C)[C@H]2[C@H](CC(=O)N3Cc4ccccc4C[C@H]3CO)O[C@@]3(C(=O)N(C)c4ccccc43)[C@@H]2C)cc1 | 0.271 | 1.09 | -0.081 | 0.583 | 0.647 | 1.65 | 1.36 | -3.34 (inactive) | 0.596 | 0.315
COc1ccc(NN2C(C(O)c3ccc(I)cc3)C=CC3C(=O)N(C4CCCCC4)C(=O)C32)cc1 (stereo not given) | 0.0109 | 0.813 | -0.0024 | 0.896 | 1.39 | 1.02 | 1.04 | -0.21 (inactive) | 1.61 | 0.245
CO[C@H]1O[C@H](CO)[C@@H](OC(=O)Nc2ccccc2)[C@H](OC(=O)Nc2ccccc2)[C@H]1OC(=O)Nc1ccccc1 | -0.114 | 0.0396 | 0.118 | 1.17 | 0.971 | 0.888 | 1.34 | 0.921 (inactive) | 0.0643 | -0.0296
NC(=O)NCC#Cc1ccc2c(c1)[C@]1(C(=O)N2)[C@H](c2ccc(OCCO)cc2)N2[C@H](c3ccccc3)[C@H](c3ccccc3)OC(=O)[C@H]2[C@@H]1C(=O)O | -0.218 | 1.36 | -0.187 | 0.23 | -0.459 | 1.68 | -0.269 | 0.542 (inactive) | 0.0897 | -0.374
C=CC[C@@]12N=C(c3ccc(OCCCO)cc3)O[C@@H]1c1ccccc1N(CCC)C2=O | 0.953 | -0.0868 | 0.0528 | 0.288 | 0.381 | 0.984 | 1.21 | 2.39 (inactive) | 0.298 | -0.0645
CCCCCC1=C2CNC(Cc3ccccc3)(C(=O)OC)C=C2C(C)C1=O (stereo not given) | 1.16 | 0.249 | -0.0593 | 0.279 | 0.227 | 0.932 | 0.446 | 1.53 (inactive) | 0.602 | 0.604
